SMILES strings stand for the structures. Where “and” joins values, the source holds several entries; their conditions need not be identical. Equal values may be shown once. Inconclusive results are not listed. Entries that show only a call come without a potency. Calls of active or inactive are those of the source. Calls come from the whole dose curve; as a rule, active = well fitted cell-killing curve with a large enough effect; inconclusive = small, poorly fitted or top-dose-only effect, or effect the other way; inactive = no such curve, though single readings can be large or run the other way.
Potency is the fitted concentration of half-maximal effect.

The test is described as follows: Viability qHTS for spleen associated tyrosine kinase inhibitor (SYKi) naive MV4-11 cells (AID 1963823). Note: nearly all actives have a fitted effect of over 40% in size. The following applies: MV4-11 AML viability, CellTiter-Glo luminescence, 72 h; series mostly up to 45 µM. An excerpt: Department of Medicine, Hematology/Oncology
University Hospital Frankfurt, Germany.
Trials have shown promising clinical activity of the selective SYK inhibitor entospletinib in patients with high expressing HOXA9/MEIS1 acute leukemias. As the development of resistance mechanisms is a common problem in the use of targeted drugs, we performed a chemical library screen to identify drug sensitivities in SYK inhibitor resistant AML cells. […] Glucocorticoids are potent immunosuppressants which work in part by inhibiting the transcription of cytokine genes.
Described herein is a viability screen to look for activity in the SYK inhibitor naive cell line against four NCATS compound libraries (MIPE 5.0, NPC, NPACT, and Kinase) totaling 11372 compounds. Active hits were reacquired for confirmation and further secondary assay testing.
SEQUENCE No. (e.g., 1, 2, 3, etc.); […] (e.g., Cells, Incubation, Reagent, etc.); VALUE; DESCRIPTION.
1; Media; 2uL; white, solid-bottom Corning assay plate.
2; Compounds; 23nL; Echo acoustic dispenser.
3; Cell; 5uL; 500 cells per well.
4: Incubation; 72hr; 37 C, 5% CO2, 95% humidity.
5; Reagent; 3uL; CellTiter-Glo reagent (Promega).
6; Incubation; 10min; room temperature.
7; Detection; Luminescence; ViewLux plate reader (PerkinElmer).
NOTES (numbers refer to Sequence numbers above
1. Quantitative high-throughput screening (qHTS) of small molecule compounds was conducted on naive SYKi MV4-11 cell line.
2. Twenty-three nanoliter of small molecule compounds were added to each assay plates using the Echo acoustic dispenser (Beckman Coulter).
3. Cells were seeded into the assay plates at a final density of 500 cells in 5uL of media per well using the Multi-drop Combi dispenser.
4. Plates were covered with stainless steel gasketed lids and incubated for 72 hours at standard cell culture conditions.
5. Viability was assessed by adding 3uL of CellTiter-Glo detection reagent (Promega).
6. Plates were covered with gasket lids and incubated for 10 minutes at room temperature.
7. Luminescence was measured on a ViewLux plate reader (PerkinElmer).
`Cc1cnn(-c2ccccc2)c1NC(=O)COCc1ccccc1`: the Potency entry is “inactive”.

For the compound `Cc1c(N)cccc1C(F)(F)F`, the Potency result was “inactive”.

For `CCNC(=O)/C=C/c1cccc(Br)c1`, the Potency result was “inactive”.

`CCCCC/C=C\C/C=C\CCCCCCCC(=O)NC(C)c1ccccc1` (stereo not given): the Potency is 11900 nM (active).

As to `CC1CCC2(NC1)OC1C(O)C3C4CCC5CC(O[C@@H]6O[C@H](CO)[C@@H](O)[C@H](O)[C@H]6O[C@@H]6O[C@@H](C)[C@H](O)[C@@H](O)[C@H]6O)CCC5(C)C4CCC3(C)C1C2C` (stereo not given in full), the Potency result was “inactive”.

In the case of `C[C@]1(OC(=O)/C=C\c2ccc(O)cc2)C[C@@H](O)[C@]2(O)C=CO[C@@H](O[C@@H]3O[C@H](CO)[C@@H](O)[C@H](O)[C@H]3O)C12` (stereo not given in full), the Potency result is “inactive”.

As for `COc1ccc2c(c1)C[C@H](C(=O)Nc1ccc(-c3cn[nH]c3)cc1OCCN(C)C)CO2`, the Potency was 651 nM (active).

`CCN1/C(=C/C=C/c2sc3ccccc3[n+]2CC)Sc2ccccc21`: the Potency was 18.4 nM (active).

Consider `OC1C(O)C(O)C(O)C(O)C1O` (stereo not given), for which the Potency entry is “inactive”.

As for `CN(C)c1ccc(-c2nc3ncc(Cl)c(N4CCN(CC(=O)Nc5nccs5)CC4)c3[nH]2)cc1`, the Potency was 257 nM (active).

Consider `O=C(O)c1cc(=O)c2ccccc2o1`, for which the Potency result is “inactive”.

Turning to `C/C(=C/CO)CC[C@H]1[C@]2(C)C[C@H](O)CC(C)(C)[C@H]2CC[C@]1(C)O`, the Potency entry was “inactive”.

Regarding `Cc1cc(-c2nc(C(=O)Nc3cn(C4CCOCC4)nc3C(N)=O)co2)ccn1`, the Potency is 46.1 nM (active).

On to `CC(C)c1noc(C2CCN(c3ncnc(Nc4ccc(S(C)(=O)=O)cc4F)c3[N+](=O)[O-])CC2)n1`, for which the Potency result was “inactive”.

As for `COc1ccc(C2CNC(=O)C2)cc1OC1CCCC1` (stereo not given), the Potency was 525 nM (active).

With `O[C@@H]1CO[C@H]2[C@@H]1OC[C@@H]2O`, the Potency result is “inactive”.

In the case of `CCOc1cc(NC(C)=O)ccc1C(=O)OC`, the Potency entry was “inactive”.

For `COc1ccc(CCO[C@@H]2CCCC[C@H]2N2CC[C@@H](O)C2)cc1OC`, the Potency result was “inactive”.

Take `Nc1ncnc(Nc2ccc(OCc3ccccc3)c(Cl)c2)c1/C=N/OCCN1CCOCC1`: the Potency is 8330 nM (active).

`CNC(=O)c1ccc2cc([C@@]3(O)CCn4cncc43)ccc2c1`: the Potency entry was “inactive”.

For `Cc1ccc(-c2ccccc2C#N)cc1`, the Potency entry was “inactive”.

As to `NC(=O)c1cccc(-c2cccc(OC(=O)NC3CCCCC3)c2)c1`, the Potency result is “inactive”.

Regarding `Cc1c(NC(C)C)c(=O)n(-c2ccccc2)n1C`, the Potency result is “inactive”.

For `CCS(=O)(=O)CCn1c([N+](=O)[O-])cnc1C`, the Potency entry is “inactive”.

For the compound `COc1cc2ncnc(Nc3cccc(O)c3)c2cc1OC`, the Potency is 411 nM (active).

Regarding `CNC1CCC(N(Cc2cccc(-c3ccncc3)c2)C(=O)c2sc3ccccc3c2Cl)CC1` (stereo not given), the Potency is 7.31 µM (active) and 5.25 µM (active).

For `CCN(CC)C(=O)/C(C#N)=C/c1cc(O)c(O)c([N+](=O)[O-])c1`, the Potency result is “inactive”.

Turning to `CC(=O)OC(C)C(C)(O)C(=O)O[C@@H]1CC[C@]2(C)CC(=O)C(=C(C)C)C[C@H]2[C@]1(C)OC(C)=O` (stereo not given in full), the Potency is 5630 nM (active).

`COc1cc(O)cc2c1C(=O)OC(C)C2` (stereo not given): the Potency entry is “inactive”.

For `NC(=O)NNc1ccccc1`, the Potency result was “inactive”.

On to `CN1CCN(c2ccc(-c3cccc(CN4CCOCC4)c3)cc2NC(=O)c2c[nH]c(=O)cc2C(F)(F)F)CC1`, for which the Potency result is “inactive”.

Consider `COc1cc(/C=C/CO)ccc1O[C@@H]1O[C@H](CO)[C@@H](O)[C@H](O)[C@H]1O`, for which the Potency result is “inactive”.

Turning to `C[C@H](O)[C@H](O)[C@H]1CNc2nc(N)[nH]c(=O)c2N1`, the Potency entry was “inactive”.

`CC(C)NC(=O)c1ccc(C=O)cc1`: the Potency result was “inactive”.

As for `Cc1cc(C)cc(NC(=O)Cc2ccc(OC(C)(C)C(=O)O)cc2)c1`, the Potency entry is “inactive”.

Consider `Cc1nc2ccc(CN(C)c3ccc(C(=O)NC(CCC(=O)O)C(=O)O)s3)cc2c(=O)[nH]1` (stereo not given), for which the Potency is 6.5 nM (active).

`NS(=O)(=O)c1cc2c(cc1Cl)NC(CC1CCCC1)NS2(=O)=O` (stereo not given): the Potency entry is “inactive”.

Take `[O-][n+]1cccc(/C(Cl)=N/OC[C@@H](O)CN2CCCCC2)c1`: the Potency entry was “inactive”.

Take `C[C@H]1[C@H](NC(=O)/C(=N/OC(C)(C)C(=O)O)c2csc(N)n2)C(=O)N1S(=O)(=O)O` (stereo in doubt): the Potency result is “inactive”.

With `CC12CCC3c4ccc(OC5OC(C(=O)O)C(O)C(O)C5O)cc4CCC3C1CCC2O` (stereo not given), the Potency result was “inactive”.
